Assay [1] can be described thus: S16 Schwann cell viability assay (CellTiter-Glo assay) (AID 624031).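 Note: plate controls were DMSO-treated cells for no effect and cell-free wells for full effect; nearly all actives have a fitted effect of over 70% in size.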 To be noted: S16 rat Schwann cells viability, 24 h; series mostly up to 57.5 µM. The gist of the method:
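Untransfected S16 rat Schwann cells; compound 24 h, 37 °C/5% CO2; CellTiter-Glo ATP luminescence. % activity vs no-cell wells and DMSO controls (0%); concentration-effect curves classed by r2, response magnitude, activity.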
A general note: ATP-based viability assays read luminescence as a measure of living cells.

Assay [2] is described as follows: S16 Schwann cell PMP22 intronic element firefly luciferase assay (AID 624032).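 Note: plate controls were DMSO for no effect and PTC124 positive control mean for full effect; nearly all actives have a fitted effect of over 30% in size.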 To be noted: S16 rat Schwann cells, PMP22 element FLuc, 24 h; series mostly up to 57.5 µM. Summed up:
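Rat S16 Schwann cells stably carrying firefly luciferase driven by a PMP22 intronic element, in 10% FBS, treated 24 h at 37 C. ONE-Glo luminescence normalized to PTC124 control and DMSO (0%); curves classed by r2, magnitude and activity.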

Assay [3] in a line: S16 Schwann cell PMP22 intronic element beta-lactamase assay (AID 624044; calls by dose curve;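 note: 0% = DMSO and -100% = potassium clavulanate positive control; nearly all actives have a fitted effect of over 15% in size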). Conditions: S16 rat Schwann cells, PMP22 element beta-lactamase FRET, 24 h; series mostly up to 38.3 µM. Summed up:
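Beta-lactamase reporter under a PMP22 intronic regulatory element in stable S16 rat Schwann cells; 24 h compound exposure. 460 nm blue signal normalized between DMSO (0%) and potassium clavulanate, with 535 nm FRET tracking viability; curves classed by r2 and response.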

A short description of assay [4]: qHTS profiling of the MIPE4 collection as inhibitors of Plasmodium falciparum (3D7) proliferation (AID 743344; call rule not given here;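 note: scaled between DMSO vehicle wells and 0.29 µM artemisinin as full inhibition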). To be noted: P. falciparum 3D7 in erythrocytes, SYBR Green DNA fluorescence, 72 h; at 28.5 µM (top of the series). The gist of the method:
(§1)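 Parasite DNA was quantified by SYBR Green I fluorescence (ex 485, em 535 nm) after overnight lysis in saponin/Triton buffer at room temperature. Cultures at 0.3% parasitemia and 2.5% hematocrit were first exposed to compound for 72 h at 37 C; signals were normalised to artemisinin (0.29 uM) and vehicle wells.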
(In general: qHTS replaces the single test concentration by a dilution series.)

Assay [5] can be described thus: qHTS profiling of the MIPE4 collection as inhibitors of Plasmodium falciparum (DD2) proliferation (AID 743345; call rule not given here). Conditions: P. falciparum Dd2 in erythrocytes, SYBR Green DNA, 72 h; at 28.5 µM (top of the series). The gist of the method:
as §1

Assay [6] is described as follows: qHTS profiling of the MIPE4 collection as inhibitors of Plasmodium falciparum (DD2) proliferation (Rep 2) (AID 743346; call rule not given here). To be noted: P. falciparum Dd2 in erythrocytes, SYBR Green DNA, 72 h; at 28.5 µM (top of the series). Summed up: as §1
Assay [7] is described as follows: qHTS profiling of the MIPE4 collection as inhibitors of Plasmodium falciparum (HB3) proliferation (AID 743347; call rule not given here;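 note: plate controls were DMSO vehicle wells for no effect and artemisinin wells for full effect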). To be noted: P. falciparum HB3 in erythrocytes, SYBR Green DNA, 72 h; at 28.5 µM (top of the series). The gist of the method: as §1
Assay [8] can be described thus: qHTS for Inhibitors of the vitamin D receptor (VDR): Hit Validation using a Texas Red Assay (AID 602201). Note: potency is the fitted concentration of half-maximal effect. To be noted: VDR coregulator binding, Texas Red fluorescence polarization; agonist-bound VDR ligand-binding domain. The gist of the method: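 Fluorescence polarization with 1.5 uM VDR-LBD, LG19078 and 7 nM Texas Red (final). After 2 hours at ambient temperature, read at Ex 595 nm/Em 615 nm.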

Assay [9] deals with Guanine nucleotide-binding protein G(i) subunit alpha-1 (Homo sapiens) (UniProt P63096). Put plainly: qHTS Assay for Inhibitors of RGS12 GoLoco Motif Activity (Green Fluorophore) (AID 879).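 Note: 0% = labeled peptide with Gαi1 and full inhibition = labeled peptide alone without protein; negative values mean loss of peptide binding seen as reduced polarization.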 To be noted: Galphai1/FITC-RGS12 GoLoco peptide, fluorescence polarization; series mostly up to 57.1 µM. Summed up: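 A drop in FITC polarization marked displacement of the FITC-tagged RGS12 GoLoco peptide (10 nM) from Gαi1 (50 nM). Compounds were incubated 10 min at room temperature in Tris pH 7.5 buffer containing 150 mM NaCl, 0.1 mM GDP and 0.05% NP40; unlabeled peptide titration served as control.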

Assay [10] concerns the target Muscarinic acetylcholine receptor M1 (Rattus norvegicus) (UniProt P08482). Put plainly: qHTS Assay for Antagonists of Acetylcholine Muscarinic M1 Receptor: Kinetic Measurement of Intracellular Calcium Response (AID 943).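 Note: Fluo-4 calcium signal as peak divided by basal fluorescence over 4 min; nearly all actives have a fitted effect of over 75% in size.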 To be noted: M1-expressing cells, kinetic intracellular calcium fluorescence; series mostly up to 35.3 µM. Summed up: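 Antagonism measured as reduction of carbachol-evoked (EC80, 100 nM final) calcium flux in rat M1-CHO cells after 10 min compound exposure. Fluo-4 signal read kinetically; ratio of maximal to basal fluorescence.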

Assay [11] has as its target Lysosomal acid glucosylceramidase (Homo sapiens) (UniProt P04062). Put plainly: Glucocerebrosidase-p2 (AID 348; in the data active = potency below about 10 µM; note: potency is the fitted concentration of half-maximal effect). To be noted: purified GBA, blue fluorogenic substrate, 40 min. Summed up:
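Normal human glucocerebrosidase (0.2 nM) with blue fluorogenic substrate (80 uM final) in citrate/phosphate pH 5.9 with 10mM sodium taurocholate, 0.01% tween-20; 40 min RT, NaOH/glycine stop; fluorescence Ex 365/Em 440; AC50 from a titration from 0.6 nM upwards.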

The target of assay [12] is Alpha-galactosidase A (Homo sapiens) (UniProt P06280). Put plainly: Counterscreen for Glucocerebrosidase Inhibitors: qHTS Assay for Human alpha-Galactosidase at pH 4.5 (AID 992). Note: 0% is about no effect. Conditions: purified enzyme, fluorogenic substrate; series mostly up to 76.9 µM. The gist of the method:
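Fluorogenic 4-MU alpha-D-galactoside (80 uM) hydrolysis, 2 nM enzyme, pH 4.5 citrate buffer + 0.005% Tween-20; 20 min RT; NaOH/glycine pH 10 stop; Ex365/Em440. Compounds titrated 0.7 nM–77 uM; Hill-equation AC50.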

A short description of assay [13]: Validation of Assay for Modulators of Lamin A Splicing (AID 1459; active = well fitted curve in the direction sought with a large enough effect in the signal ratio; the % refers to the signal ratio;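 note: cells exposed to compound for two days before reading; 0% is about no effect; ratio rise marks activators and ratio drop marks inhibitors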). Conditions: Lamin A splicing dual RFP/GFP fluorescence reporter; series mostly up to 9.22 µM. The gist of the method:
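Splicing correction read as GFP (500-530 nm) over DsRed2 (575-640 nm) object intensity after 48 h compound exposure of reporter HeLa S3 clones (600 cells/well, 2% FBS medium); ancitabine and cycloheximide titrations, 0.5% DMSO as vehicle.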

Assay [14] concerns the target DNA repair nuclease/redox regulator APEX1 (Homo sapiens) (UniProt P27695). Put plainly: qHTS Validation Assay for Inhibitors of the Human Apurinic/apyrimidinic Endonuclease 1 (APE1) (AID 1705; note: potency is the fitted concentration of half-maximal effect). To be noted: purified APE1 endonuclease activity, fluorescence, titration; series mostly up to 57.1 µM. Summed up:
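Activity read as rising fluorescence (598 nm emission, 525 nm excitation) from incision of a TAMRA/BHQ-2 duplex carrying a THF abasic site (50 nM). Compound and enzyme sat 15 min at RT before substrate start; signal change between first and third 60-s reads.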

Assay [15] can be described thus: Counterscreen for APE1 Inhibitors: Fluorescent Dye Displacement Validation Assay (AID 1707). Note: potency is the fitted concentration of half-maximal effect. Conditions: fluorescent dye displacement from DNA; series mostly up to 57.1 µM. Summed up: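 Endpoint fluorescence read at 480 nm excitation / 540 nm emission; DNA-binding compounds lower signal by displacing 250 nM Thiazole Orange from 50 nM dsDNA containing a tetrahydrofuran abasic site, Tris-HCl pH7.5 buffer with NaCl and MgCl2.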

Assay [16] addresses Endonuclease 4 (Escherichia coli (strain K12)) (UniProt P0A6C1). Put plainly: Counterscreen for APE1 Inhibitors: qHTS Validation Assay for Inhibitors of Endonuclease IV (AID 1708). Note: potency is the fitted concentration of half-maximal effect. Conditions: E. coli endonuclease IV, DNA cleavage fluorescence; series mostly up to 57.1 µM. The gist of the method: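 Conditions: 2 nM enzyme, 50 nM TAMRA/BHQ-2 substrate, pH 7.5 Tris buffer with 2 mM MgCl2, RT. Compound preincubation 15 min; readout three fluorescence reads 60 s apart, third-minus-first.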
On the technique in general: A counterscreen serves to expose hits that act by an unwanted route or on another target.

Assay [17] can be described thus: qHTS for differential inhibitors of proliferation of Plasmodium falciparum line 7G8 (AID 1815).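 Note: parasite growth measured after three days of incubation; plate controls were vehicle wells for no effect and reference inhibitor wells for full effect.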 Conditions: Plasmodium falciparum 7G8 proliferation inhibition; series mostly up to 28.7 µM.
The nature of assay [18]: qHTS for differential inhibitors of proliferation of Plasmodium falciparum line D10 (AID 1877).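 Note: parasites grown with compound for 72 h before DNA staining; plate controls were vehicle wells for no effect and reference inhibitor wells for full effect.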 Conditions: series mostly up to 28.7 µM.
Assay [19] can be described thus: qHTS for differential inhibitors of proliferation of Plasmodium falciparum line HB3 (AID 1886).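 Note: parasites grown with compound for 72 h before SYBR Green readout; plate controls were vehicle for no effect and reference inhibitor for full effect.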 Conditions: Potency: Plasmodium falciparum HB3 proliferation inhibition; series mostly up to 28.7 µM.
Assay [20] deals with ATP-dependent DNA helicase Q1 (Homo sapiens) (UniProt P46063). Put plainly: qHTS Validation Assay for Inhibitors of RecQ-Like Dna Helicase 1 (RECQ1) (AID 2353).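 Note: plate controls were DMSO vehicle for no effect and enzyme-free control for full effect.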 Conditions: recombinant RECQ1 helicase DNA unwinding assay; series mostly up to 25.6 µM. Summed up:
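RECQ1T1 50 nM; forked duplex (20 bp + 30-nt ss tails) 200 nM, ATP 2 mM final; pH 8.0, 2 mM MgCl2, 2.5 ug/ml poly(dI-dC); 15 min compound preincubation; discontinuous kinetic read over 2 h at RT.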

SMILES strings stand for the structures. Inconclusive results are not listed. Calls of active or inactive are those of the source. Unless noted, calls come from the whole dose curve; as a rule, active = well fitted curve in the direction sought with a large enough effect; inconclusive = small, poorly fitted or top-dose-only effect, or another doubt; inactive = no such curve, though single readings can be large; an effect the other way counts as inactive or inconclusive.

Chain of Alpha-galactosidase A (Homo sapiens) (P06280 whole entry, looked up): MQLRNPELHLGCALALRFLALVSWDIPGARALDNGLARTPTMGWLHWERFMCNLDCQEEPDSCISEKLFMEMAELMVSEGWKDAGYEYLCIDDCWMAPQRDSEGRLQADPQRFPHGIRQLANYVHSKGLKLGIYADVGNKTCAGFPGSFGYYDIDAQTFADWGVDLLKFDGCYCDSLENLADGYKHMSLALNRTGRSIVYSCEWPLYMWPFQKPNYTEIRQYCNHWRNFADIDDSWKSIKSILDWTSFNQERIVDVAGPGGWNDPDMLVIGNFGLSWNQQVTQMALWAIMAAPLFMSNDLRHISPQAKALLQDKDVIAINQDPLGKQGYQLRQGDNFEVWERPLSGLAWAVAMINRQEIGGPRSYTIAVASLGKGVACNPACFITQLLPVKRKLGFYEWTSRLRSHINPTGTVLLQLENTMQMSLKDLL
Chain of DNA repair nuclease/redox regulator APEX1 (Homo sapiens) (P27695 whole entry, looked up): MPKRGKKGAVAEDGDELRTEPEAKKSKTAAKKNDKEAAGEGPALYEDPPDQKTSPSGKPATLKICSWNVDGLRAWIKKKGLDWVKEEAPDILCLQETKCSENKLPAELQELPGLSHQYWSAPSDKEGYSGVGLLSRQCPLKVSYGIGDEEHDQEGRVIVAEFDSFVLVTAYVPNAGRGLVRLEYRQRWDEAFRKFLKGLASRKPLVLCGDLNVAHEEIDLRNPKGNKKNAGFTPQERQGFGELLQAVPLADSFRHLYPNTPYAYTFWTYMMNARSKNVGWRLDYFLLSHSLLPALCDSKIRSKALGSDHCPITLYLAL
Chain of Lysosomal acid glucosylceramidase (Homo sapiens) (P04062 whole entry, looked up): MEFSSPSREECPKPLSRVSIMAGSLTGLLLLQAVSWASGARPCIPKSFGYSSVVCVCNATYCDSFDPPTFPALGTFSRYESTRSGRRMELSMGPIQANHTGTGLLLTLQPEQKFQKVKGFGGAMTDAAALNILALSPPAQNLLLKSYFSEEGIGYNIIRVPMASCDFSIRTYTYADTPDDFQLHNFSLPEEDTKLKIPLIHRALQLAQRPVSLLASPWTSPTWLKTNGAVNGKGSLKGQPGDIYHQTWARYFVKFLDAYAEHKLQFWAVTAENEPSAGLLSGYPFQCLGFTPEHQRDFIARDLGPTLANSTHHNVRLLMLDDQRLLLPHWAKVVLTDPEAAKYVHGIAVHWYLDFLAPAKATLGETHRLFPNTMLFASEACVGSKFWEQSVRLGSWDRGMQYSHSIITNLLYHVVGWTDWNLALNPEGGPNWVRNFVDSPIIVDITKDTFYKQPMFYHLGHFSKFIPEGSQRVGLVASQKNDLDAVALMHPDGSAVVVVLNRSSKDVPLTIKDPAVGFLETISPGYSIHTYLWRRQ
Chain of Guanine nucleotide-binding protein G(i) subunit alpha-1 (Homo sapiens) (P63096 whole entry, looked up): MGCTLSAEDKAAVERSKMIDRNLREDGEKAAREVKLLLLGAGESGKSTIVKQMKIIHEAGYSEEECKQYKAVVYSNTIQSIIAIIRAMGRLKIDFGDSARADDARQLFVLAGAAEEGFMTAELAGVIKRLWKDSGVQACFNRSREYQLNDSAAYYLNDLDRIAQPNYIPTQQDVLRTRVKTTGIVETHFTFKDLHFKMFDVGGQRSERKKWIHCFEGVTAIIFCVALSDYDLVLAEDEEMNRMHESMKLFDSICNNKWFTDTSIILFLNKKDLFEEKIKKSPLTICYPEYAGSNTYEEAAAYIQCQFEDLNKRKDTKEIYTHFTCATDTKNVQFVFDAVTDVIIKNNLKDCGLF
Chain of ATP-dependent DNA helicase Q1 (Homo sapiens) (P46063 whole entry, looked up): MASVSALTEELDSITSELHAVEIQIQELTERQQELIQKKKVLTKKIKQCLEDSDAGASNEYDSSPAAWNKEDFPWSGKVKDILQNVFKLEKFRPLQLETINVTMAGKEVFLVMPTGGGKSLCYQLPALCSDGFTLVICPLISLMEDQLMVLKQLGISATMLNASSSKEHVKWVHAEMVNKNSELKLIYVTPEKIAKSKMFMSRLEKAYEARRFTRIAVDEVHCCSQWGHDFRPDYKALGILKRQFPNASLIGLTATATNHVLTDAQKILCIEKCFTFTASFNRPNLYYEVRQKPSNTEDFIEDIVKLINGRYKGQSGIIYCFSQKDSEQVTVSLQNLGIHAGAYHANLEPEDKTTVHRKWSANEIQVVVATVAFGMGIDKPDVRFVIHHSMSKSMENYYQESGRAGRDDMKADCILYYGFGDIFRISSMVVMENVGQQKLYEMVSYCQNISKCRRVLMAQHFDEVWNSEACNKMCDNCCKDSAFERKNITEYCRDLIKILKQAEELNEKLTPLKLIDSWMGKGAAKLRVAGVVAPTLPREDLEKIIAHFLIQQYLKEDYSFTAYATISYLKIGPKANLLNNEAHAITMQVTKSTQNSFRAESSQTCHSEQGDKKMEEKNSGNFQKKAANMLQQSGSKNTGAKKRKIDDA
Chain of Muscarinic acetylcholine receptor M1 (Rattus norvegicus) (P08482 whole entry, looked up): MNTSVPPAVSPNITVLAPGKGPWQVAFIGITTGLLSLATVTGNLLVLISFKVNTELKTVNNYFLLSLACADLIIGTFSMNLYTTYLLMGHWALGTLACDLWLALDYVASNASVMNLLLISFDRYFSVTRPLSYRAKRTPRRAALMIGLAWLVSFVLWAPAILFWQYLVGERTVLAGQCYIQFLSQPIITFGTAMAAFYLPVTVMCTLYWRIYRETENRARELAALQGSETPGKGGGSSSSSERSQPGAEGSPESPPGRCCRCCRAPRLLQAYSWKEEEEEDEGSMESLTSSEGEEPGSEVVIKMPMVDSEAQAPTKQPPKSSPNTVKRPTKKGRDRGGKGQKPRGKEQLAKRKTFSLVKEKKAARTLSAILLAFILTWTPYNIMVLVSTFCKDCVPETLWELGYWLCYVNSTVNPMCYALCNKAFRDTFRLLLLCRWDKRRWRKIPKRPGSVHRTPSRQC

Regarding `CC(=O)[C@H]1CC[C@H]2C3CC=C4C[C@@H](O)CC[C@]4(C)C3CC[C@]12C` (stereo not given in full), the outcome in assay [1] was inactive. Besides, the Potency entry in assay [2] and in assay [3] was “inactive” throughout.
For the compound `CC(C)N=C(N)N=C(N)Nc1ccc(Cl)cc1`, the parasite growth, % of DMSO control in [4] stood at 5.61%. The parasite growth remaining, % of DMSO control (lower = more inhibition) in assay [5] is 7.67%. The parasite growth, % of control (lower = inhibition) in assay [6] came to 12.7%. The compound also came in with a growth, % of control in [7] of 3.71%.
As to `COc1cc2c(cc1OC)-c1cc3nc4ccccc4nc3n1C(C)(C)C2`, the Potency in assay [8] is 12.6 µM (active).
For the compound `C[C@@H]1CNCCN1S(=O)(=O)c1cccc2cnccc12`, the compound was called inactive in [9]. In addition, the Potency entry in assay [10] was “inactive”.
Turning to `O=C(O)c1c(Br)c(Br)c(Br)c(Br)c1C1c2ccc(O)cc2Oc2cc(O)ccc21`, the Potency in assay [11] was 7.36 µM (active).
In the case of `O=C(Nc1cc(C(=O)Nc2ccc(S(=O)(=O)O)cc2S(=O)(=O)O)cc(C(=O)Nc2ccc(S(=O)(=O)O)cc2S(=O)(=O)O)c1)Nc1cc(C(=O)Nc2ccc(S(=O)(=O)O)cc2S(=O)(=O)O)cc(C(=O)Nc2ccc(S(=O)(=O)O)cc2S(=O)(=O)O)c1`, the call in assay [12] and in assay [13] was inactive. Further, the figures for the Potency in assay [14], in [15] and in assay [16] were 2.51 µM (active), 4.47 µM (active) and 6.31 µM (active), respectively. Also, the Potency result in assay [17], in assay [18], in assay [19] and in assay [20] was “inactive” in each case.

The values above are taken from PubChem BioAssay (NCATS).
